The text below walks through data of PubChem BioAssay AID624300 (Southern Research Specialized Biocontainment Screening …, 2012).

The whole screen tested about 2,400 compounds, of which about 360 (15%) were called active. The list is a sample of the results. Measured potencies and affinities stand elsewhere. Values without a mark were called inactive.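 How the source made its calls: active means viability falls under 70% at one or more tested concentrations, taken as toxicity; inactive means viability stays over 70% at every dose.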

The assay can be described thus: HeLa cell cytotoxicity, dose response, cytotoxicity control for MgcRacGAP inhibitor project (AID 624300).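 Further: 100% = median of untreated control wells on the same plate.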 The settings on record: CellTiter-Glo luminescence, 24 h; series mostly up to 100 µM; viability: at the top concentration.
The viability is a read-out of living cells in per cent, often relative to untreated cells. With `CN=c1scc(C)n1/N=C/c1ccc(O)cc1`, the “viability” value was 104%.
As to `Cc1cc(Br)cc(C=Nc2ccc(N3CCOCC3)cc2)c1O`, the “viability” value is 108%.
`O=C(c1cccc(Cl)c1)N1CCN(C2CCCCC2)CC1`: the “viability” value was 98.8%.
Turning to `Cc1c(Cl)cccc1NC(=S)Nc1ccc2[nH]c(=O)[nH]c2c1`, the “viability” value is 103%.
For the compound `Cc1ccc(OCCN2CCN(C)CC2)c([N+](=O)[O-])c1`, the “viability” value was 93.3%.
On to `O=C(CSc1nnnn1C1CC1)N1CCN(c2ccc(O)cc2)CC1`, for which the “viability” value was 104%.
On to `CCC(C)N1CCN(C(=O)c2cccs2)CC1` (stereo not given), for which the “viability” value is 103%.
The result for `Oc1ccc(Nc2ncnc3c2oc2ccccc23)cc1` reads 93.6%; that for `O=c1oc2ccccc2cc1-c1csc(Nc2ccc(O)cc2)n1`, 100%.
The result for `OC1CNc2c(ccc3ccccc23)C1` (stereo not given) reads 99.1%; that for `CC(CCN1CCN(CCO)CC1)c1ccccc1` (stereo not given), 100%; that for `O=[N+]([O-])c1ccc(N2CCN(CCOCCO)CC2)c([N+](=O)[O-])c1`, 92.2%.
`COc1ccc(OCCOCCN2CCN(C)CC2)cc1`: the “viability” value is 109%.
In the case of `OCCN1CCN(Cc2ccc3ccccc3c2)CC1`, the “viability” value was 99.5%.
For `COc1ccc(O)c(/C=N/NC(=O)c2c(C)nnn2-c2nonc2N)c1`, the “viability” value is 91%.
Turning to `c1ccc(CC2CCN(Cc3ccccn3)CC2)cc1`, the “viability” value was 95.7%.
The result for `CCC1(c2ccccc2)NC(=O)N(CC(=O)Nc2ccc(N3CCCC3)cc2C)C1=O` (stereo not given) reads 91.3%.
Turning to `CCOC(=O)c1c(C)[nH]c(C(=O)CN2CCN(CC)CC2)c1C`, the “viability” value is 99.3%.
Regarding `CCOC(=O)C1=C(C)Nc2ccc(C)cc2S1`, the “viability” value is 94.1%.
For the compound `COC(=O)c1cc(NCc2cccs2)ccc1N1CCOCC1`, the “viability” value was 96%.
Take `COc1cc(CNc2ccc(N3CCN(C(C)=O)CC3)cc2)ccc1OCc1ccccc1`: the “viability” value is 89%.
In the case of `COc1cc(CNc2ccc3[nH]c(=O)[nH]c3c2)ccc1OCc1ccccc1`, the “viability” value is 108%.
Consider `O=C(N/N=C/c1ccc(O)c2ccccc12)c1cccnc1`, for which the “viability” value was 96.2%.
The result for `Cc1nc(N)sc1-c1ccccc1` reads 94.9%; that for `COc1cc(Br)c(CNc2cc(C)ccc2C)cc1OC`, 87.7%.
Take `CC1=NN(c2ccc(C(=O)O)cc2)C(=O)/C1=C\c1ccc(OC(=O)c2cccs2)cc1`: the “viability” value was 94.7%.
As for `Cc1c(N2C(=O)/C(=C\c3ccc(N(C)C)cc3)N(C)C2=S)c(=O)n(-c2ccccc2)n1C`, the “viability” value is 83.4%.
For `CC1=NN(c2cccc(C(=O)O)c2)C(=O)/C1=C\C=C\c1ccco1` the value was 94.4%.
Consider `COc1ccccc1/C=C1/C(=O)N(c2ccccc2)N=C1C`, for which the “viability” value was 103%.
As to `Cc1ccc(N2C(S)=C(C#N)C(=O)NC2c2ccco2)cc1` (stereo not given), the “viability” value was 98.9%.
For `CCOc1cc(/C=N/NC(=O)C(=O)N2CCCC2)ccc1O` the value was 104%; for `Oc1ccc2ccccc2c1Br`, 94.4%; for `CC[n+]1c(/C=C/N(C)c2ccccc2)oc2ccc(Cl)cc21`, 95.9%.
In the case of `CC(=O)N1CCN(c2ccc(NCc3ccco3)cc2)CC1`, the “viability” value is 106%.
Take `CCN(CC)c1ccc(/C=C2\C(=O)c3ccc(C(=O)O)cc3C2=O)cc1`: the “viability” value is 101%.
Consider `O=C(O)c1ccc(COc2ccccc2C=C2C(=O)c3ccccc3C2=O)cc1`, for which the “viability” value was 98.2%.
With `Cc1cc(-c2n[nH]c(=S)n2/N=C/c2ccccc2[N+](=O)[O-])n[nH]1`, the “viability” value was 106%.
With `Cc1cccn2c(=S)[nH]nc12`, the “viability” value was 93.5%.
With `OCC1CCCN(C(=S)Nc2ccc(Nc3ccccc3)cc2)C1` (stereo not given), the “viability” value was 95.6%.
The result for `Nc1ccc(Nc2ccncc2)cc1` reads 99.7%; that for `Cc1ccc(/C=C/C(=O)Nc2ccc([N+](=O)[O-])c(NC(=O)/C=C/c3ccc(C)o3)c2)o1`, 102%.
For `Cc1c(O)ccc(NC(=O)/C=C/c2ccccc2)c1C` the value was 97.4%; for `C/C(=N/NC(=O)CSc1nc2ccccc2n1C)c1ccc(O)cc1`, 100%; for `CCOC(=O)C(Cc1ccccc1)C(=O)Nc1ccc(N(CC)CC)cc1` (stereo not given), 98.7%.
The result for `CCOC(=O)/C(C#N)=C\c1ccc(O)c(OC)c1` reads 87.2%; that for `CCOc1c(C=C(C#N)C#N)c2ccccc2n1CC`, 98.9%; that for `COc1ccc(NC2CCCN(C(=O)CCCn3cncn3)C2)cc1OC` (stereo not given), 104%.
For `Nc1ccc(Nc2nc(-c3ccncc3)cs2)cc1`, the “viability” value is 92.6%.
As for `O=C(CNC(=O)C1COc2ccccc2O1)N/N=C/c1ccc(O)cc1O` (stereo not given), the “viability” value was 107%.
As to `CCCCN(C)CCNC(=O)CSCc1ccc(C)cc1`, the “viability” value was 92.8%.
The result for `O=C(Nc1n[nH]c(=S)s1)c1ccco1` reads 102%; that for `CN(Cc1ccccc1)Cc1c(O)ccc2ccccc12`, 97.2%; that for `COc1ccc(CN2CCC(C(N)=O)CC2)cc1OCc1ccccc1`, 98%.
For `COC(=O)c1cc(NCc2ccccc2F)ccc1N1CCOCC1` the value was 105%.
Take `COc1ccc(CN2CCN(Cc3ccc4ccccc4c3)CC2)cc1OC`: the “viability” value was 85.3%.
Consider `COc1cc2cc(NC(C)=O)cc(NCc3ccccc3)c2cc1OC`, for which the “viability” value is 104%.
As to `Cc1nc2ccc(-c3nc4ccc(N)cc4[nH]3)cc2[nH]1`, the “viability” value was 86.7%.
The result for `Cc1nc(Cc2nnc(SCC(=O)N3CCN(c4ccc(O)cc4)CC3)o2)cs1` reads 100%.
For the compound `Nc1nc(=S)ss1`, the “viability” value was 97.5%.
As for `COc1cc(/C=C/C(C)=NNc2ccccc2)ccc1O`, the “viability” value was 98.3%.
